# Data published in PubChem BioAssay (Tox21).
# Inconclusive results are not listed. Where a call stands in place of a potency, no number is given. A number with no mark means an inactive call. Calls of active or inactive are those of the source. Calls come from the whole dose curve; as a rule, active = well fitted inhibition curve with a large enough effect in the repeat runs; inconclusive = weak or mixed curves, or effect the other way; inactive = no such curve, though single readings can be large or run the other way.
# Target: Nuclear receptor subfamily 1 group I member 3 (Homo sapiens) (UniProt Q14994)
# Assay: qHTS assay to identify small molecule antagonists of the constitutive androstane receptor (CAR) signaling pathway (AID 1224838);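 note: HepG2 cells stably expressing hCAR with CYP2B6 luciferase reporter stimulated by CITCO; nearly all actives have a fitted effect of over 40% in size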
# Conditions: HepG2-CYP2B6-hCAR luciferase, CITCO-stimulated, 24 h; series mostly up to 92.4 µM
# Text: U.S. Tox21 Program National Center for Advancing Translational Sciences [NCATS] NIH Chemical Genomics Center [NCGC] U.S. Environmental Protection Agency [EPA] National Institutes of Environmental Health Sciences [NIEHS] National Toxicology Program [NTP] U.S. Food and Drug Administration [FDA] Tox21 Assay Overview: The constitutive androstane receptor (CAR) is a nuclear receptor which regulates multiple drug metabolizing enzymes (DMEs) and transporters. Activating CAR will generally increase the transcription and subsequent translation of CYP2B6 and CYP3A4. These two DMEs represent about 50% of the drug metabolizing potential in the body. When CAR is deactivated, the metabolizing potential in the body will decrease, subsequently increasing the toxicity in the body or lowering the therapeutic potential of a pro-drug. Recently, there have also been studies performed indicating CARs role in energy metabolism and cancer therapy. Therefore, inhibiting CARs activity could have a potential effect on diabetes and cancer. Identifying environmental toxins and compounds which modulate CAR, through the use of the Tox21 10K compound collection, will be an important step in determining the toxicity and potential therapeutic effects these factors will have on the human body.
# Tox21 Assay Protocol Summary: A double-stable (hCAR and CYP2B6-2.2kb) transfected cell line, derived from human hepatoma (HepG2) cells, was utilized for the duration of the quantitative high-throughput screens. The HepG2-CYP2B6-hCAR cells suspended in DMEM culture medium supplemented with 10% FBS, 5 ug/mL blasticidin, 0.5 mg/mL geneticin, 100 U/mL penicillin and 100 ug/mL streptomycin were dispensed at 2500 cells/4 uL/well in 1536-well white solid bottom plates using a Multidrop Combi. After the assay plates were incubated at 37 C/5% CO2 for 4 hrs, 23 nL of compounds at 15 concentrations (from 5-48 columns) or positive control (from 1 to 4 columns) were transferred to the assay plates using a Pintool station. One uL of CITCO, was added using a Flying Reagent Dispenser to generate a final concentration of 50 nM CITCO inside each well. After a 24 hr incubation period at 37 C/5% CO2, four uL of ONE-Glo reagent was added into the assay plates using a Flying Reagent Dispenser. After a 30 min incubation period at room temperature, the luminescence intensity in the assay plates was measured using a ViewLux plate reader.
# Potency is the fitted concentration of half-maximal effect.
# Nuclear receptor subfamily 1 group I member 3 (Homo sapiens), sequence (Q14994 whole entry, looked up): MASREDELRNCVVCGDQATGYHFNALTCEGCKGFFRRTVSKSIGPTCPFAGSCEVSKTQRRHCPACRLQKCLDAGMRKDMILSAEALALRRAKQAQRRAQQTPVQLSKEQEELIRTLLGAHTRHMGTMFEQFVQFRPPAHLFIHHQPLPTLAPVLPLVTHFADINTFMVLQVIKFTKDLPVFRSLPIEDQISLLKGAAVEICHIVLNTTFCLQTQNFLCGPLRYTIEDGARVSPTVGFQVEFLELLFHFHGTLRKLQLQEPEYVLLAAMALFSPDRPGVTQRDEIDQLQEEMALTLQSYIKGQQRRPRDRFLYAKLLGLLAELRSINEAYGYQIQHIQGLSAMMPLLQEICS
SMILES,Potency,"activity, negative = inhibition"
CCCCC(CC)CN1C(=O)C2C3C=CC(C3)C2C1=O (stereo not given),inactive,
CN1Cc2cc(C(=O)N3CCC(C4CCNCC4)CC3)ccc2NC(CC(=O)O)C1=O (stereo not given),inactive,
C/C(=C(\CCOP(=O)(O)O)SC(=O)c1ccccc1)N(C=O)Cc1cnc(C)nc1N,,-18% [at 8.39 µM]
CCCCc1ncc(/C=C(\Cc2cccs2)C(=O)O)n1Cc1ccc(C(=O)O)cc1,inactive,
Nc1cccc(S(=O)(=O)c2cccc(N)c2)c1,inactive,
CCOC(=O)Cc1cccc2ccccc12,inactive,
O=C(c1ccc(F)cc1)C1CCN(CCn2c(=S)[nH]c3ccccc3c2=O)CC1,inactive,
C[N+]1(C)CCC(OC(=O)C(O)(c2ccccc2)C2CCCC2)C1 (stereo not given),inactive,
C=CCOC(=O)CCC1CCCCC1,inactive,
CCCCNc1ccc(C(=O)OCCOCCOCCOCCOCCOCCOCCOCCOCCOC)cc1,inactive,
O=C(O)c1ccc(S(=O)(=O)O)cc1C(=O)O,inactive,
OC(CN1CCC(Cc2ccc(F)cc2)CC1)c1ccc(Cl)cc1 (stereo not given),23.7 µM (active),
CCCCOC(=O)CCCCCCCC(=O)OCCCC,inactive,
NCC(=O)O,,-5.57% [at 19 µM]
CCN(CC)CCOC(=O)C(Cc1cccc2ccccc12)CC1CCCO1 (stereo not given),inactive,
CCCCCCCCCCCCCCCCOS(=O)(=O)O,inactive,
COc1cc(Cl)ccc1Oc1ccc(Cl)cc1Cl,inactive,
Nc1ccc(S(=O)(=O)Nc2ccccc2)cc1,inactive,
CN(Cc1ccc(C(C)(C)C)cc1)Cc1cccc2ccccc12,inactive,
O=C(OCCc1ccccc1)c1ccccc1,inactive,

SMILES,Potency,"activity, negative = inhibition"
CCCCCCCCCCO[C@@H]1O[C@H](CO)[C@@H](O)[C@H](O)[C@H]1O,inactive,
CCCCCCCCCCCCCCOS(=O)(=O)O,inactive,
CC(=O)OC[C@H]1O[C@@H](n2ncc(=O)[nH]c2=O)[C@H](OC(C)=O)[C@@H]1OC(C)=O,inactive,
C[C@@H]1C[C@H]2[C@@H]3CCC4=CC(=O)C=C[C@]4(C)[C@@]3(F)[C@@H](O)C[C@]2(C)[C@@]1(O)C(=O)COC(=O)c1ccncc1,inactive,
CN(C)CCN(Cc1ccsc1)c1ccccn1,inactive,
O=C(O)CNCC(=O)O,,15.5% [at 8.39 µM]
Brc1c2ccccc2c(Br)c2ccccc12,,22.1% [at 8.39 µM]
C=CCOc1ccccc1OCC(O)CNC(C)C (stereo not given),inactive,
CCc1c(C(=O)NN2CCCCC2)nn(-c2ccc(Cl)cc2Cl)c1-c1ccc(Br)cc1,21.7 µM (active),
COCCCN1CCC(NC(=O)c2cc(Cl)c(N)c3c2OCC3)CC1,inactive,
COC(=O)C1=C(C)NC(COC(N)=O)=C(C(=O)OC(C)C)C1c1cccc(Cl)c1Cl (stereo not given),inactive,
O=C(O)C(S)C(S)C(=O)O (stereo not given),inactive,
OC[C@H]1O[C@@H](OCCc2ccc(O)cc2)[C@H](O)[C@@H](O)[C@@H]1O,inactive,
CCCCCCc1ccc(-c2ccc(C#N)cc2)cc1,inactive,
COc1cc(C(=O)OCCCN2CCCN(CCCOC(=O)c3cc(OC)c(OC)c(OC)c3)CC2)cc(OC)c1OC,inactive,
CC(C)OC(=O)C(C)N(C(=O)c1ccccc1)c1ccc(F)c(Cl)c1 (stereo not given),inactive,
O=S(c1cc(Cl)cc(Cl)c1O)c1cc(Cl)cc(Cl)c1O,inactive,
CCCCC/C=C\C/C=C\CCCCCCCC(=O)NC(C)c1ccccc1 (stereo not given),inactive,
CCOc1ccc(O)cc1,inactive,
C=C(C)C(=O)OCCOCC,inactive,
